Screening results (PubChem BioAssay)
Shown are actives, neighbours in structure and some others; about 7.2% of the full set was active somewhere.
TSHR agonist – activates the human thyroid stimulating hormone receptor. HEK293-CNG-TSHR cells (CNG channel as cAMP sensor), membrane potential dye, cAMP. actives 0.48% (n = 73,000). P16473. Potency, µM (top dose mostly 57.1 µM), inactives show top-dose activation, actives largely listed as activators; active = well fitted activation curve with a large enough effect in the main read-out, with a control signal flat, not every such curve was filed as active; inconclusive = small, poorly fitted or top-dose-only effect, or a change in a side signal; inactive = no such curve, though single readings can be large or run the other way; % of control where 0% means no effect;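 note: the control signal comes from parental cells without the receptor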
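cAMP rise detected as CNG-channel membrane depolarization by fluorescent dye (emission 590 nm), 30 min after compound, following 60 min dye loading containing 100 uM RO 20-1724 at room temperature. Cells: TSHR/CNG HEK 293, with parental CNG HEK 293 as control.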
Bst PK mod – pyruvate kinase (B. stearothermophilus) modulation. purified pyruvate kinase, luminescence ATP production; ribose 5-phosphate activator present at AC10. actives 1.2% (n = 51,000). Potency, µM. AID 361; in the data active = potency below about 11 µM; inconclusive = mostly about 12 µM to 25 µM;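 the screen sought inhibitors and activators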;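 note: scaled between full activation by ribose 5 phosphate and full inhibition by luteolin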
Tau filament bind – binds recombinant human tau filaments | P10636 | recombinant tau filaments, thioflavin S fluorescence, 15 h; filaments grown with octadecylsulfate alongside compound | Potency, µM (top dose mostly 57.1 µM), for inactives: top-dose activity change, negative = inhibition | actives 2% (n = 71,000) | AID 596;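 note: % is set by controls: 0 for no effect and ±100 for the full control effect; actives lower thioflavin S fluorescence by blocking filaments or displacing dye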
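His-tagged recombinant human tau (exons 2, 3 and 10 included), 1 uM, was induced to fibrillize by 30 uM sodium octadecylsulfate with compound present. After 15 h at 37 C, thioflavine S fluorescence (ex 450, em 510 nm) was read.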
HEK293 cAMP ctrl – counter-screen for TSHR agonists: cAMP increase in parental HEK293; actives 2.5% (n = 73,000); parental HEK293 CNG cAMP sensor, membrane potential fluorescence; Potency, µM (top dose mostly 57.1 µM), inactives show at the top dose activation, most hits filed as activators; note: % of control where 0% means no effect; nearly all actives have a fitted effect of over 55% in size
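Counterscreen for endogenous-receptor signalling: CNG-channel HEK 293 cells report cAMP rise by membrane depolarization. After 60 min dye equilibration with 100 uM RO 20-1724, compounds incubated 30 min before bottom-read fluorescence at 590 nm.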
Luciferase inh – firefly luciferase inhibition. purified firefly luciferase, luminescence, 8 min. Potency, µM (highest dose often 57.1 µM), without a hit: at the highest dose activity change, negative = inhibition, actives largely listed as inhibitors. actives 2.2% (n = 72,000); note: % is set by controls: 0 for no effect and ±100 for the full control effect; nearly all actives have a fitted effect of over 40% in size
Target sequence (P08659 whole entry, looked up): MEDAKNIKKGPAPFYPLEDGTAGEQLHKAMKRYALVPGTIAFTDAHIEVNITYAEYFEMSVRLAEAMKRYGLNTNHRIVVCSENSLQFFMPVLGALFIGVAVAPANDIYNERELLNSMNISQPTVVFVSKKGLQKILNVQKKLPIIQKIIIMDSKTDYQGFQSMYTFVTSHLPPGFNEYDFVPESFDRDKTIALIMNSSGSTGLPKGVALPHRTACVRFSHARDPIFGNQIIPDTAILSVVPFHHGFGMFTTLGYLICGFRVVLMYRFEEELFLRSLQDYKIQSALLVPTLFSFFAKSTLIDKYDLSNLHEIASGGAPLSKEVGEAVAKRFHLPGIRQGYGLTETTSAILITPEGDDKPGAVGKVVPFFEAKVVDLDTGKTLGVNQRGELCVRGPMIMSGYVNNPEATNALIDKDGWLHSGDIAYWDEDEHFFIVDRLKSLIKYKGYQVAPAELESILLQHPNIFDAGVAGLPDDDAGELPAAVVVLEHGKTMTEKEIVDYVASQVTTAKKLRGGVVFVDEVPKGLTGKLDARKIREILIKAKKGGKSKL
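Compounds were tested as concentration series (qHTS) against purified P. pyralis luciferase with luciferin and 10 uM ATP in 50 mM imidazole pH 7.2, 50 mM KCl, 7 mM MgCl2, 0.01% Tween 20, 0.05% BSA. Luminescence was read after 8 min at ambient temperature.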
ERK AVP block – blocks ERK signaling stimulated by vasopressin | HEK293-V1b, vasopressin-stimulated pERK AlphaScreen | Potency, µM (top dose mostly 57.5 µM), without a hit: at the highest dose activity, negative = inhibition, most hits filed as inhibitors | actives 0.99% (n = 72,000); note: % is set by controls: 0 for no effect and ±100 for the full control effect; nearly all actives have a fitted effect of over 55% in size
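HEK293 cells stably expressing V1b receptor, preincubated 30 min at 37 °C with compound, then stimulated 5 min with 25 nM vasopressin. Phospho-ERK by AlphaScreen SureFire after 5 h RT; normalized to DMSO and vasopressin; AC50 by Hill fit.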
Starred values were filed as active, the others as inactive; i = inactive; ? = inconclusive; · = not tested or not shown; ! = not confirmed by another sample; [ ] = another dose, or the depositor's remark. Unless noted, calls come from the whole dose curve; as a rule, active = well fitted curve in the direction sought with a large enough effect; inconclusive = small, poorly fitted or top-dose-only effect, or another doubt; inactive = no such curve, though single readings can be large; an effect the other way counts as inactive or inconclusive. Potency is the fitted concentration of half-maximal effect.

SMILES	TSHR agonist	Bst PK mod	Tau filament bind	HEK293 cAMP ctrl	Luciferase inh	ERK AVP block
COc1ccc(NC(=O)Nc2ccc(N(C)C)cc2)cc1	45.0%	·	15.8µM*	-6.8%	12.6µM*	-12.1%
OCc1cc([C@@H](O)CNCCCCCCOCCCCc2ccccc2)ccc1O	?	·	-54.9%	?	15.8µM*!	?
CCSC(C)CC1C/C(=N/O)c2c(CC)noc2C1 (stereo not given)	15.6%	·	5.0%	19.2%	-0.3%	-14.3%
CS(=O)(=O)N1CCC[C@@]2(CCN(Cc3ccc(C#N)cc3)C2)C1	2.3%	·	9.9%	13.1%	-1.0%[11.4 µM]	-3.0%
COC(=O)c1ccc(C(NC(=O)OCc2ccccc2)/C(F)=C/[C@@H](C)C(=O)NC2CCCCC2)cc1 (stereo not given in full)	?	·	-2.3%	?	·	2.7%
COc1ccc(-n2nc(C(=O)Nc3ccc4c(c3)OCO4)c3c4ccccc4n(C)c3c2=O)cc1	?	>57	11.8%	15.8µM*	2.1%	-14.1%
CN(c1ccccc1C(=O)Nc1ccc2c(c1)OCO2)S(C)(=O)=O	-17.9%	>57	?	-1.3%	-1.4%	-2.4%
CCOc1ccc(NC(=O)c2oc3ccccc3c2NC(=O)C2CC2)cc1	7.2%	>57	424.6%	27.3%	-1.9%	10.2%
O=C(Nc1cccc(-c2cn3cccnc3n2)c1)c1ccco1	3.5%	·	0.9%	7.9%[2.29 µM]	-16.1%	11.9%
O=C(CCc1ccccc1)Nc1ccc(N2CCOCC2)cc1	-3.9%	·	15.8µM*	3.5%	-9.3%	-31.7%
CCOC(=O)C1CCCN(Cc2ccc(O)c(OC)c2)C1 (stereo not given)	-1.2%[11.4 µM]	·	-4.6%[11.4 µM]	-0.9%[11.4 µM]	1.2%	-3.4%
COc1ccccc1CNc1ccnc(-c2ccccc2OC)n1	?	·	2.9%	?	-0.1%[2.29 µM]	-20.5%
CC(C)CN1CC[C@@]2(CCCN(C(=O)c3cnccn3)C2)C1	5.6%	·	7.8%	23.1%	2.1%[11.4 µM]	1.2%
COc1cccc(C=Nc2ccc3c(c2)OCCO3)c1O	-6.5%	?	-1.0%	-11.8%	3.98µM*	-10.1%
Cc1onc(-c2ccccc2Cl)c1-c1nc(-c2ccccn2)no1	?	>57	8.0%	31.6µM*	1.6%	-13.3%
O=C(c1ccccc1OCc1ccccc1Br)N1CCN(c2ncccn2)CC1	?	>57	-0.7%	15.8µM*	1.1%	?
CCc1ccc(NC(=O)Nc2cccs2)cc1	-22.6%	4.78*	25.1µM*	-3.5%	3.98µM*	4.2%
CN(C)c1cccc(O)c1	?	·	31.6µM*	?	·	10.2%
CCOC(=O)CCC(NC(=O)c1ccc(NCN2C(=O)c3ccccc3C2=O)cc1)C(=O)OCC (stereo not given)	?	·	-9.9%	0.794µM*	1.1%	19.9%
COc1cc(NS(C)(=O)=O)ccc1Cc1c2ccccc2nc2ccccc12	·	·	·	·	·	-4.2%
COc1ccc(N(C)S(=O)(=O)c2ccc3c(c2)CCC(=O)N3)cc1	-0.3%	>57	-5.7%	3.7%	4.5%	0.2%
N#Cc1ccc(CN2CCCC3(CCN(C(=O)c4csnn4)CC3)C2)cc1	13.0%	·	5.0%	15.8%	-0.1%[11.4 µM]	-19.0%
O=C(NCCCn1ccnc1)c1cn(-c2ccccc2)nc1-c1ccc(F)cc1	-0.9%	i	10.7%	-3.0%	12.6µM*	-10.6%
Cn1c(=O)c(C(=O)CN2CCCc3ccccc32)c(N)n(Cc2ccccc2)c1=O	-14.8%	>57	25.1µM*	0.0%	-0.8%	8.1%
Cc1cccc(CSC2=NCCN2C(=O)c2ccc(Br)o2)c1	?	·	3.8%	31.6µM*	-1.8%	21.7%
SMILES	TSHR agonist	Bst PK mod	Tau filament bind	HEK293 cAMP ctrl	Luciferase inh	ERK AVP block
CCN(CC)C(=O)CSc1nc(C)cc(-c2cccs2)c1C#N	?	·	60.7%	?	-1.2%	0.9%
CN1CCN(c2ncc3nc(-c4cccc(C#N)c4)c(=O)n(C[C@H]4CCCO4)c3n2)CC1	-7.2%	·	-19.1%	-7.4%	1.4%[11.4 µM]	2.9%
O=C(/C=C\c1ccc2c(c1)OCO2)c1ccc(F)cc1	12.0%[11.4 µM]	·	·	19.7%[11.4 µM]	?	0.3%[11.5 µM]
CC[C@]1(O)C[C@H]2CN(CCc3c([nH]c4ccccc34)[C@](C(=O)OC)(c3cc4c(cc3OC)N(C)[C@@H]3[C@](O)(C(=O)OC)[C@H](OC(C)=O)[C@]5(CC)C=CCN6CC[C@]43[C@@H]65)C2)C1	·	·	-8.2%	7.6%	-0.8%	?
COC(=O)c1ccc(CSc2nc(C)nc3c2c(=O)n(C)c(=O)n3C)o1	?	·	38.9%	25.1µM*	1.8%	·
CCCc1cc(C(=O)N(C2CCCCC2)C2CCCCC2)no1	20µM*	·	-24.6%	24.6%	-1.2%	18.7%
c1ccc([P+](CC[P+](c2ccccc2)(c2ccccc2)c2ccccc2)(c2ccccc2)c2ccccc2)cc1	-3.8%[11.4 µM]	·	12.7%[11.4 µM]	7.6%[11.4 µM]	-1.0%[11.4 µM]	13.6%[11.5 µM]
O=C1CSC(c2cn(-c3ccccc3)nc2-c2ccccc2)N1Cc1ccco1 (stereo not given)	·	>57	8.9%	18.0%	-0.6%	?
CCCC(c1nnnn1C1CCCC1)N1CCN(c2ccccc2F)CC1 (stereo not given)	?	>57	-4.8%	5.01µM*	1.3%	16.8%
N#Cc1c(/N=C/c2ccco2)sc2c1CCCCC2	14.4%	0.523*	15.8µM*	12.2%	0.794µM*	?
O=C(NCc1ccc2c(c1)OCO2)C(c1ccco1)N(C(=O)c1csnn1)c1ccccc1 (stereo not given)	3.16µM*	>57	-5.1%	7.0%	1.1%	-1.4%
CCC/C=C(\CCC)C(NC(=O)C(C)(C)C)c1ccc(C(=O)OC)cc1 (stereo not given)	?	·	0.2%	15.8µM*	·	16.1%
CCOC(=O)n1ccn(C)c1=S	-4.6%[25.6 µM]	·	-6.5%[25.6 µM]	-6.9%[25.6 µM]	2.1%[25.5 µM]	-7.2%
N#Cc1nc(COc2ccc(Cl)cc2)oc1NCc1ccc2c(c1)OCO2	?	>57	7.7%	10µM*	-2.7%	5.0%
CCC(=O)c1ccc(OCC(=O)Nc2nn3cnnc3s2)cc1	-1.3%	>57	2.2%	-13.2%	-4.7%	31.6µM*
Cn1nc(-c2ccc(N3CCCCC3)c(NC(=O)c3ccco3)c2)c2ccccc2c1=O	?	>57	20.6%	?	-0.3%	1.0%
CCCCS/C(=C(/C#N)C(N)=O)c1cc2c([nH]1)CCCC2	?	>57	9.0%	5.01µM*	-2.1%	?
Cc1occc1-c1nnc(SCc2nnc(-c3ccc(Cl)cc3)o2)n1C	?	4.52*	55.4%	?	-2.0%	-9.8%
CN1CCO[C@H](c2ccccc2)c2ccccc2C1	·	·	5.9%[25.6 µM]	10.7%[25.6 µM]	8.0%[25.5 µM]	-18.2%[25.7 µM]
C[C@]12C=CC(=O)C=C1CC[C@@H]1[C@H]3C[C@@H](O)[C@](O)(C(=O)CO)[C@]3(C)C[C@H](O)[C@]12F	5.1%	·	6.2%	-0.8%	1.2%	·
CO[C@H]1OC[C@@]2(C)[C@@H]3C4=C(CN2C(=O)OC(C)(C)C)[C@H](C)[C@H](CO)[C@H](CO)[C@H]4CC[C@H]13	9.3%	·	171.9%	13.1%	·	-10.4%
